High-throughput results as filed in PubChem BioAssay.
DT40 TDP1 CPT – growth inhibition of DT40 Tdp1-/-;hTDP1 cells with camptothecin (screen for TDP1 inhibitors). chicken DT40 Tdp1-/-;hTDP1 cells + 20 nM CPT, ATP luminescence, 48 h. Potency, µM (titrated, usually from 46.2 µM), actives largely listed as inhibitors. 12% of 420,000 active. AID 686979; note: nearly all actives have a fitted effect of over 55% in size
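Chicken DT40 Tdp1-/- cells complemented with human TDP1, 400 cells/well, exposed to compounds plus 20 nM camptothecin for at least 48 h at 37 C; viability read as ATP content by CellTiter-Glo luminescence.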
DT40 TDP1 no CPT – qHTS for Inhibitors of human tyrosyl-DNA phosphodiesterase 1 (TDP1): qHTS in cells in absence of CPT. DT40 Tdp1-/- hTDP1 cells, no CPT, ATP luminescence, 48 h. 15% of 420,000 active. Potency, µM (top dose mostly 46.2 µM), most hits filed as inhibitors; note: nearly all actives have a fitted effect of over 55% in size
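Chicken DT40 Tdp1-/- cells stably complemented with human TDP1 were seeded at 400 cells/well with DMSO in place of 20 nM camptothecin. After compound pinning, cells grew at least 48 hr at 37 °C; viability read by CellTiter-Glo luminescence.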
HT1080 IDH1KD tx – HT-1080 IDH1 knockdown cell toxicity (counter line); HT-1080 IDH1 knockdown viability, ATP luminescence, 48 h; Potency, µM (doses to about 46.1 µM), actives largely listed as cytotoxic; 2% of 360,000 active
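% activity derives from luminescence (CellTiter-Glo), normalised to DMSO and no-cell wells. HT-1080-IDH1KD cells, 750/well, had 48 h compound exposure at 37 °C.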
IL1B secr inh – blocks inflammasome-driven IL-1 beta release. THP-1 LPS/ATP IL-1B secretion, AlphaLISA, 16 h; active compounds read low. 4.7% of 360,000 active. AID 743279. activity change, % at 57.5 µM; in the data active = activity change below about -50%; inconclusive = mostly about -30% to -49%
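Secreted IL-1B measured by AlphaLISA bead assay after 16 h compound exposure of THP-1 cells; compounds (final up to 57.5 uM) added 1 h before LPS (250 ng/mL) and ATP (1.25 mM) stimulation; lower signal means less secretion.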
HT1080-NT tox – kills 2HG-producing HT-1080-NT fibrosarcoma cells | HT-1080-NT fibrosarcoma viability, CellTiter-Glo ATP luminescence, 48 h | Potency, µM (titrated, usually from 46.1 µM), usual class: cytotoxic | 1.6% of 360,000 active;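 note: NT is the 2HG producing partner of a matched IDH1 knockdown line; nearly all actives have a fitted effect of over 55% in size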
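750 cells/well, RPMI + 5% FBS; 2 h settle, compound pin-transfer, 48 h at 37 degrees C. CellTiter-Glo 10 min RT, luminescence. Normalized to DMSO and media-only wells.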
Hits are given with their value; n = inactive; u = inconclusive; x = not tested or not shown; ! = a repeat was not active; [ ] = dose if it differs, or a comment. An excerpt weighted towards active compounds, which were near 19% of everything screened. Unless noted, calls come from the whole dose curve; as a rule, active = well fitted curve in the direction sought with a large enough effect; inconclusive = small, poorly fitted or top-dose-only effect, or another doubt; inactive = no such curve, though single readings can be large; an effect the other way counts as inactive or inconclusive.

SMILES	DT40 TDP1 CPT	DT40 TDP1 no CPT	HT1080 IDH1KD tx	IL1B secr inh	HT1080-NT tox
O=C(Cc1cccc(NC(=O)C2CCCN(C(=O)c3ccccc3)C2)c1)Nc1ccc(C(=O)N2CCCCC2)cc1 (centres undefined)	n	n	n	n	n
Cc1ccc(C)c(S(=O)(=O)NCc2ccc(C(=O)N3CCN(C)CC3)cc2)c1	n	n	n	n	n[9.24 µM]
Cc1cccc(N2CCN(C(=O)CCNS(=O)(=O)c3ccc4c(c3)CCN4C(=O)C3CC3)CC2C)c1 (centres undefined)	5.8µM	8.2µM	x	x	x
Cc1ccc(-n2c(-c3ccco3)nc3c(cnn3-c3ccccc3Cl)c2=O)cc1	n	n	x	x	x
Cc1ccnc(OC(C(=O)O)C(OCc2ccccc2)(c2ccccc2)c2ccc(C(F)(F)F)cc2)n1 (centres undefined)	20.6µM	u	n	n	n
COc1cc(C(=O)ON=C2C=C(C)C(=O)C(C)=C2)cc(OC)c1OC	15µM	16µM	n	n	n
CCOc1ccc(NCc2nc3ccccc3n2CCOc2ccc(C)cc2)cc1	6.51µM	8.2µM	x	x	x
COc1ccc(C=O)cc1Cn1c(C)cc(C)c(C#N)c1=O	16µM	16µM	n	n	n
CCOC(=O)C1CCCN(Cc2nc(N)nc(Nc3ccccc3)n2)C1 (centres undefined)	u	18µM	n	n	n
CC(C(=O)NC1CCCC1)N1CCN(S(=O)(=O)c2ccc(C(C)(C)C)cc2)CC1 (centres undefined)	21µM	10µM	n	n	n
COC(=O)[C@@]12C[C@@H](CC(=O)NCC3CCCCC3)C(=O)N(Cc3ccc4c(c3)OCO4)C1=CCC(C)(C)C2	u	u	u	-54.3	u
COc1ccccc1CN(Cc1nc2ccccc2c(=O)[nH]1)C(=O)Nc1cccc(C)c1	3.3µM	3.7µM	3.5µM	n	7.1µM
CCOc1ncccc1C(=O)OCc1c(F)cccc1Cl	n	n	n	n	n
COc1cccc(C(NC(C)=O)c2nc(-c3cccc(C(F)(F)F)c3)cs2)c1 (centres undefined)	u	u	n	n	n
CN(C(=O)c1ccc(NC(=O)Cc2cccc(NC(=O)C3CCN(C(=O)CCc4ccccc4)CC3)c2)cc1)C1CCCC1	u	u	n	n	n
CC1(C)C(=O)OC(c2cccn2-c2ccc([N+](=O)[O-])cc2)C(C)(C)C1=O (centres undefined)	15µM	23µM	n	n	n
O=[N+]([O-])c1cc(S(=O)(=O)N2CCCC2)ccc1SCCO	n	n	n	n	n
CSCCC(NS(=O)(=O)c1ccc(Cl)cc1)C(=O)OCC(=O)NC12CC3CC(CC(C3)C1)C2 (centres undefined)	13µM	u	n	n	n
CCOc1cc(Br)ccc1S(=O)(=O)N1CC(C)OC(C)C1 (centres undefined)	26µM	u	n	n	u
O=C(Nc1cccc2ccccc12)c1cc2c(cc1Br)OCO2	u	u	n	n	n
CCOC(=O)c1c(C)oc2c1c1c(c3ccccc32)OCN(Cc2ccccn2)C1	u	u	n	-75	n
c1ccc2c(Nc3nc(N4CCOCC4)c4ccccc4n3)cccc2c1	13µM	23µM	15µM	-109	21µM
Cc1ccc(C)c(NC(=O)C2CCCN(S(=O)(=O)c3cccnc3)C2)c1 (centres undefined)	n	n	n	n	n
Cc1ccnc(NS(=O)(=O)c2cc(-c3cc(C)no3)ccc2C(C)C)c1	n	n	n	n	n
CCOc1ccccc1N(CC(=O)OC)S(=O)(=O)c1ccccc1	n	n	n	n	n
SMILES	DT40 TDP1 CPT	DT40 TDP1 no CPT	HT1080 IDH1KD tx	IL1B secr inh	HT1080-NT tox
CC1(C)CC(=O)CC(=O)/C1=N\Nc1c(Cl)cc(Cl)cc1Cl	u	18.4µM	n	n	n
O=C(NCCCN1CCCC1=O)C(=O)NCC1OCCN1S(=O)(=O)c1cc(F)ccc1F (centres undefined)	n	n	n	n	n
Cc1ccc(OCc2ccc(C(=O)N3CCOCC3)cc2)cc1C	16µM	21µM	n	n	u
CCOc1ccc(-n2c(=O)c3c4c(sc3n(Cc3cccc(C)c3)c2=O)CCCC4)cc1	n	n	x	x	x
CCOC(=O)c1sc2nc(CC(=O)OC)nc(N3CCN(c4ccccn4)CC3)c2c1C	23µM	18µM	n	n	u
COc1ccc(-c2nc(NCCN(C)C)nc3ccsc23)c(C)c1	u	u	u	-53.2	u
Cc1ccc(S(=O)(=O)N(C(=O)c2ccncc2)c2ccc(OC(=O)c3ccncc3)c3ccccc23)c(C)c1	4.6µM	3.7µM	u	n	u
CCOCCCNC(=O)N[C@H](C(=O)OC)C(C)CC (some centres undefined)	n	n	n	n	n
CCCCn1c(SCc2c(C)noc2C)nc2cc(S(N)(=O)=O)ccc21	13µM	u	n	u	n
Cc1oc(-c2cccc(Cl)c2)nc1CN1CCC(C(=O)NCc2ccc(F)cc2)CC1	u	15µM	x	x	x
CCOC(=O)C(=Cc1ccc(-n2ccnc2)cc1)C(=O)OCC	23.1µM	20.6µM	5.8µM	-93.2	10.3µM
CCC(C(=O)NCCc1ccc(SC)cc1)n1nc(C)c2sc3ccccc3c2c1=O (centres undefined)	u	23µM	x	x	x
Cc1nc2c(C(=O)NCCc3ccccc3)cnn2c(C)c1Cc1c(F)cccc1Cl	15µM	16µM	x	x	x
CC(C)(C)N=C1NN=C(c2cc3ccccc3o2)CS1	u	23µM	n	n	n
O=C(NCc1cccnc1)c1cnn(-c2ncc3c(n2)-c2ccccc2CCC3)c1C1CC1	n[9.04 µM]	u	x	x	x
CCOC(=O)C1CCCN(C(=O)Cn2ncc3c4ccccc4n(Cc4ccccc4)c3c2=O)C1 (centres undefined)	u	18µM	x	x	x
COc1ccc(C)cc1S(=O)(=O)Nc1cc2c3c(c1)CC(=O)N3CCC2	u	u	u	n	u
CC(=O)c1sc(C(C)(C)C)cc1NC(=O)c1ccccc1C(=O)O	n	n	n	x	n
COc1ccc(CC(N)c2csc(NC(=O)c3ccccc3)n2)cc1 (centres undefined)	u	u	n	u	n
O=C(/C=C/c1ccc(Cl)cc1)NC(=S)Nc1ccccc1C(=O)O	u	u	u	n	u
CCOC(=O)Nc1cccnc1Sc1ccc(Cl)cc1	n	n	n	n	n
O=C(COC(=O)/C=C/c1cccc(F)c1)NCc1ccc2c(c1)OCO2	n	n	n	n	n
Cc1ccc(NC(=O)C(=O)NN)cc1	n	n	n	n	n
Cc1ccc(NC2c3ccccc3C(=O)N2c2cccnc2)cc1 (centres undefined)	n	n	n	n	n
CCOC(=O)c1cnc2cc(-c3ccc(C)cc3)nn2c1-c1ccccc1	u	u	n	n	n
COc1cc(NC(=O)Cn2c(=O)n(Cc3ccccc3OC)c(=O)c3cccnc32)cc(OC)c1	n	u	x	x	x
O=C(C1CC1)N1CCc2cc(Br)c(S(=O)(=O)N3CCCCCC3)cc21	16.4µM	u	n	n	n
CCOC(=O)Cc1csc(/N=C/c2c(O)n(-c3ccc(C)cc3C)c(=O)c3ccccc23)n1	u	16µM	n	n	n
